Measurements reported in PubChem BioAssay (NCATS).
Results filed as inconclusive are left out. Calls of active or inactive are those of the source. Unless noted, the call rests on the fitted dose curve; in most records, active means well fitted curve in the direction sought with a large enough effect; inconclusive means small, poorly fitted or top-dose-only effect, or another doubt; inactive means no such curve, though single readings can be large; an effect the other way counts as inactive or inconclusive.

Experiments:
Hek293T = experiment: Primary qHTS to identify gynecologic anti-cancer compounds using libraries of approved drugs and bioactive compounds (AID 1345084); settings: Gynecologic cancer cell panel viability, ATPlite luminescence, 48 h, control line for the selectivity index; series mostly up to 57.5 µM; further: on the % scale 0 is the no-effect control and ±100 the full control effect; nearly all actives have a fitted effect of over 55% in size
In short: (§1)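 Luminescence from the ATPlite ATP-monitoring reagent indicates viable cell number; lower signal means cytotoxicity. Cells received compound 16 h after seeding and were exposed for 48 h across five concentrations.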

JEG-3 = experiment: as above; settings: Gynecologic cancer cell panel viability, ATPlite luminescence, 48 h; series mostly up to 57.5 µM
In short: as §1

OV90 = experiment: as above; settings: Gynecologic cancer cell panel viability, ATPlite luminescence, 48 h; series mostly up to 57.5 µM
In short: as §1

PA-1 = experiment: as above; settings: Gynecologic cancer cell panel viability, ATPlite luminescence, 48 h; series mostly up to 57.5 µM
In short: as §1

SKOV3 = experiment: as above; settings: Gynecologic cancer cell panel viability, ATPlite luminescence, 48 h; series mostly up to 57.5 µM
In short: as §1

Tov-21-G = experiment: as above; settings: Gynecologic cancer cell panel viability, ATPlite luminescence, 48 h; series mostly up to 57.5 µM
In short: as §1

Tov112D = experiment: as above; settings: Gynecologic cancer cell panel viability, ATPlite luminescence, 48 h; series mostly up to 57.5 µM
In short: as §1

[1] = Drug repurposing screens with cells derived from glioblastoma tumor samples (AID 1345199); settings: GBM patient neurospheres viability, ATP luminescence, 48 h; further: nearly all actives have a fitted effect of over 40% in size; further: potency means the concentration at half of the fitted maximal effect; on activity, negative = cell killing: on the % scale 0 is the no-effect control and ±100 the full control effect
In short: (§2)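 Primary testing used CD133+ neurospheres from four GBM patients, seven concentrations, 48 h exposure and ATP-based viability; confirmation added three slower-growing patient lines.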

astro = experiment: as above; settings: viability, ATP luminescence, 48 h; series mostly up to 45.9 µM
In short: as §2

[2] = target: Nuclear receptor subfamily 1 group I member 2 (Rattus norvegicus) (UniProt Q9R1A7); experiment: qHTS assay for small molecule activators of the rat pregnane X receptor (rPXR) signaling pathway (AID 651751; call rule not given here; further: 0% is about no effect); settings: rPXR reporter cells, luciferase (One-Glo), 24 h
[3] = qHTS assay for small molecule activators of the human pregnane X receptor (PXR) signaling pathway (AID 720659; call rule not given here; further: 0% is about no effect)
[4] = at 45.9 µM (top of the series), tumour line B
[5] = at 45.9 µM (top of the series), tumour line D
[6] = at 46.1 µM (top of the series), tumour line C
[7] = at 20 µM (top of the series), tumour line C
[8] = at 21.2 µM (top of the series), tumour line B
[9] = at 21.2 µM (top of the series), tumour line D

Nuclear receptor subfamily 1 group I member 2 (Rattus norvegicus), sequence (Q9R1A7 whole entry, looked up): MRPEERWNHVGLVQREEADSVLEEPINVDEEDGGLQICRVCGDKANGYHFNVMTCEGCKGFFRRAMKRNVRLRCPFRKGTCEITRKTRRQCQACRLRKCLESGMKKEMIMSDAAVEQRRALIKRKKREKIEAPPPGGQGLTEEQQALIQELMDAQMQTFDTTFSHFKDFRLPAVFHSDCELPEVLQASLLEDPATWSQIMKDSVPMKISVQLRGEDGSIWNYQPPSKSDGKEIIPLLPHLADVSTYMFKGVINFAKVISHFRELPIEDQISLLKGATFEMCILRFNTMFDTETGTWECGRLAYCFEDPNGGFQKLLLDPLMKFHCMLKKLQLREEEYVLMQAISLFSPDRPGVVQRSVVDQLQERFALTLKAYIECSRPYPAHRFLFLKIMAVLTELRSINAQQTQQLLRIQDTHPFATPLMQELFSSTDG

O=C(O)[C@H](O)c1ccccc1
inactive: Potency (Hek293T) | Potency (JEG-3) | Potency (OV90) | Potency (PA-1) | Potency (SKOV3) | Potency (Tov-21-G) | Potency (Tov112D) | activity, negative = cell killing [1, 4] -2.7% | activity, negative = cell killing [1, 5] 3.57% | activity, negative = cell killing [1, 6] 1.65% | Potency (astro)

CCN(CC)CCNC(C(=O)OCCC(C)C)c1ccccc1 (stereo unspecified)
inactive: Potency (Hek293T) | Potency (JEG-3) | Potency (OV90) | Potency (PA-1) | Potency (SKOV3) | Potency (Tov-21-G) | Potency (Tov112D) | activity, negative = cell killing [1, 4] -12.5% | activity, negative = cell killing [1, 6] 6.2% | Potency (astro)
active: Potency ([1]; tumour line A) 25.1 µM

O=C(O)[C@@H]1CSCN1
inactive: Potency (Hek293T) | Potency (JEG-3) | Potency (OV90) | Potency (PA-1) | Potency (SKOV3) | Potency (Tov-21-G) | Potency (Tov112D) | activity, negative = cell killing [1, 4] 0.874% | activity, negative = cell killing [1, 5] 4.12% | activity, negative = cell killing [1, 6] -12.1% | Potency (astro)

CCN(CC)C(C)CN1c2ccccc2Sc2ccccc21 (stereo unspecified)
inactive: Potency (Hek293T) | Potency (JEG-3) | Potency (OV90) | Potency (PA-1) | Potency (SKOV3) | Potency (Tov-21-G) | Potency (Tov112D) | activity, negative = cell killing [1, 7] -5.52% | activity, negative = cell killing [1, 8] -16.2% | Potency (astro)
active: Potency ([1]; tumour line A) 10 µM

C[C@]12CC[C@@H]3c4ccc(O)cc4CC[C@H]3[C@@H]1CCC2=O
inactive: Potency (Hek293T) | Potency (JEG-3) | Potency (OV90) | Potency (PA-1) | Potency (SKOV3) | Potency (Tov-21-G) | Potency (Tov112D) | activity, negative = cell killing [1, 4] -16.5% | activity, negative = cell killing [1, 5] -20.7% | activity, negative = cell killing [1, 6] -9.33% | Potency (astro) | max response [2] 1.32%

CC(COc1ccccc1)NC(C)C(O)c1ccc(O)cc1 (stereo unspecified)
inactive: Potency (Hek293T) | Potency (JEG-3) | Potency (OV90) | Potency (PA-1) | Potency (SKOV3) | Potency (Tov-21-G) | Potency (Tov112D) | activity, negative = cell killing [1, 7] -3.58% | activity, negative = cell killing [1, 8] -2.68% | activity, negative = cell killing [1, 9] -14.2% | Potency (astro)

CCCCN(CCCC)CCCOC(=O)c1ccc(N)cc1
inactive: Potency (Hek293T) | Potency (JEG-3) | Potency (OV90) | Potency (PA-1) | Potency (SKOV3) | Potency (Tov-21-G) | Potency (Tov112D) | activity, negative = cell killing [1, 7] -6.46% | activity, negative = cell killing [1, 8] 6.6% | activity, negative = cell killing [1, 9] -16% | Potency (astro)

c1ccc(CN(CC2=NCCN2)c2ccccc2)cc1
inactive: Potency (Hek293T) | Potency (JEG-3) | Potency (OV90) | Potency (PA-1) | Potency (SKOV3) | Potency (Tov-21-G) | Potency (Tov112D) | activity, negative = cell killing [1, 4] -15.8% | activity, negative = cell killing [1, 5] -19.1% | activity, negative = cell killing [1, 6] -20.7% | Potency (astro)

COc1ccc2cc1Oc1cc3c(cc1OC)CC[N+](C)(C)[C@H]3Cc1ccc(cc1)Oc1c(OC)c(OC)cc3c1[C@@H](C2)[N+](C)(C)CC3
inactive: Potency (Hek293T) | Potency (JEG-3) | Potency (OV90) | Potency (PA-1) | Potency (SKOV3) | Potency (Tov-21-G) | Potency (Tov112D) | activity, negative = cell killing [1, 4] -14.8% | activity, negative = cell killing [1, 5] -5.75% | activity, negative = cell killing [1, 6] -3.48% | Potency (astro)

Oc1cccc(O)c1
inactive: Potency (Hek293T) | Potency (JEG-3) | Potency (OV90) | Potency (PA-1) | Potency (SKOV3) | Potency (Tov-21-G) | Potency (Tov112D) | activity, negative = cell killing [1, 4] -16.6% | activity, negative = cell killing [1, 5] -5.28% | activity, negative = cell killing [1, 6] 27.8% | Potency (astro) | max response [2] 4.18% | outcome [3]

CCCCOc1cc(C(=O)OCCN(CC)CC)ccc1N
inactive: Potency (Hek293T) | Potency (JEG-3) | Potency (OV90) | Potency (PA-1) | Potency (SKOV3) | Potency (Tov-21-G) | Potency (Tov112D) | activity, negative = cell killing [1, 7] -6.35% | activity, negative = cell killing [1, 8] -29.6% | Potency (astro)
active: Potency ([1]; tumour line A) 11.2 µM

O=c1cc[nH]c(=S)[nH]1
inactive: Potency (Hek293T) | Potency (JEG-3) | Potency (OV90) | Potency (PA-1) | Potency (SKOV3) | Potency (Tov-21-G) | Potency (Tov112D) | activity, negative = cell killing [1, 4] -6.45% | activity, negative = cell killing [1, 5] -10.9% | activity, negative = cell killing [1, 6] -27.1% | Potency (astro)

Cc1c(Cl)cccc1Nc1ccccc1C(=O)O
inactive: Potency (Hek293T) | Potency (JEG-3) | Potency (OV90) | Potency (PA-1) | Potency (SKOV3) | Potency (Tov-21-G) | Potency (Tov112D) | activity, negative = cell killing [1, 4] -21.5% | activity, negative = cell killing [1, 5] -17% | activity, negative = cell killing [1, 6] -5.72%
active: Potency (astro) 11.2 µM

CC(C)C(=O)c1c(C(C)C)nn2ccccc12
inactive: Potency (Hek293T) | Potency (JEG-3) | Potency (OV90) | Potency (PA-1) | Potency (SKOV3) | Potency (Tov-21-G) | Potency (Tov112D) | activity, negative = cell killing [1, 4] -5.19% | activity, negative = cell killing [1, 6] -20.7% | Potency (astro)
active: Potency ([1]; tumour line A) 8.91 µM

O=C1c2c(O)cccc2Cc2cccc(O)c21
inactive: Potency (Hek293T) | Potency (JEG-3) | Potency (OV90) | Potency (PA-1) | Potency (SKOV3) | Potency (Tov-21-G) | Potency (Tov112D) | activity, negative = cell killing [1, 4] -7.97% | activity, negative = cell killing ([1]; at 46 µM (top of the series), tumour line A) -24.5% | activity, negative = cell killing [1, 6] -8.57% | Potency (astro) | max response [2] -0.627% | outcome [3]

CC1=C(CC(=O)O)c2cc(F)ccc2/C1=C\c1ccc(S(C)=O)cc1 (stereo unspecified)
inactive: Potency (Hek293T) | Potency (JEG-3) | Potency (OV90) | Potency (PA-1) | Potency (SKOV3) | Potency (Tov-21-G) | Potency (Tov112D) | activity, negative = cell killing [1, 4] -9.8% | activity, negative = cell killing [1, 5] -10.1% | activity, negative = cell killing [1, 6] -18.8% | Potency (astro)
